# Reference: the supplement of paper PMC12636033
# ± gives the standard deviation of the averaged measurements. Whole data set: some 33,000 sequences, median “E-score (rank enrichment, -0.5 to 0.5)” near -0.0068, cut for the highest 2% near 0.24. This is one part of a sample in which the highest values are shown more often than they occur.
# Tested on: muMax20 (Max(13-93) K31hArg/K57hArg, M65Nle)
# Assay: PBM 8-mer E-score (E-score (rank enrichment, -0.5 to 0.5)); higher = stronger preferential binding
# Description: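 Protein binding microarray (universal PBM chip covering all 10-mers in fixed probe flanks) with chemically synthesized human Max(13-93) bHLH-LZ analogs (not full-length Max) bearing noncanonical residues (hArg, Tha, Aib, Nle at 65) and aromatic Cys staples. Read-out per 8-mer (and its reverse complement): E-score (rank-based enrichment, -0.5 to 0.5) and Z-score of median probe intensity.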
row,Sequence,PBM 8-mer E-score
1,CCCCGCCC,0.322 ± 0.043
2,AAAAGGGT,0.017 ± 0.098
3,CAGATGTA,0.138 ± 0.011
4,ACGTGAGT,0.2594 ± 0.0012
5,AACCTTCC,0.0123 ± 0.0059
6,CACACATA,0.12 ± 0.12
7,ACCCAACC,0.0711 ± 0.054
8,ATGGACTA,0.128 ± 0.015
9,CCAACCAG,-0.16 ± 0.022
10,AGTAACAA,0.117 ± 0.048
11,AATACACA,0.308 ± 0.05
12,AAAAAGCG,0.0746 ± 0.018
13,GAACGGGC,-0.0738 ± 0.11
14,CAGTGCAG,-0.189 ± 0.011
15,ACGATAGA,-0.0358 ± 0.083
16,CTAGTTAC,-0.0138 ± 0.072
17,ATATTCAA,0.197 ± 0.0025
18,CTACCGCC,-0.156 ± 0.014
19,GTATTATA,0.256 ± 0.063
20,AGCATTAC,-0.0675 ± 0.077
21,CAACAATG,0.137 ± 0.096
22,CCTCCTAC,-0.0317 ± 0.12

row,Sequence,PBM 8-mer E-score
1,GAGATGGC,0.0296 ± 0.023
2,ATCGGCAA,-0.18 ± 0.089
3,AAAAAGCT,0.272 ± 0.099
4,ATTACTAC,0.2513 ± 0.0025
5,AACGTGAA,0.0196 ± 0.026
6,CTCGTACA,0.041 ± 0.08
7,TATCAACA,0.158 ± 0.054
8,TGCAAGCA,-0.0637 ± 0.018
9,AACAAATT,0.269 ± 0.049
10,CATATTTC,0.133 ± 0.0054
11,AAGATGTG,0.128 ± 0.009
12,ACAACCAG,0.062 ± 0.026
13,ATTCCCCA,0.209 ± 0.066
14,TGCATGCA,0.0968 ± 0.12
15,ATAATAAC,0.315 ± 0.034
16,CACACGTA,0.125 ± 0.018
17,AATAAATC,0.0155 ± 0.081
18,CTAGGGAA,0.00576 ± 0.011
19,CTGAATAC,-0.0332 ± 0.1
20,AAAAAGAT,0.24 ± 0.03
21,CCGTGACA,0.0799 ± 0.03
22,ACGTGCAA,0.251 ± 0.095

row,Sequence,PBM 8-mer E-score
1,TGTATACA,0.335 ± 0.051
2,CTCAGTGC,-0.224 ± 0.0089
3,GGGCGGGA,0.256 ± 0.051
4,AAAAGCTA,0.123 ± 0.0035
5,CATATATG,0.259 ± 0.017
6,GGACAGCC,-0.155 ± 0.053
7,CTGTAAAG,-0.0854 ± 0.0043
8,AAAAGCAT,0.243 ± 0.018
9,GATGAATA,0.24 ± 0.097
10,AGCCAGCC,-0.293 ± 0.06
11,ACCAGGTG,-0.184 ± 0.13
12,AAAACAAT,0.265 ± 0.029
13,CCGAAAAG,0.0771 ± 0.15
14,ATGTTACC,0.106 ± 0.016
15,GTTCCCGA,-0.272 ± 0.029
16,ACGACGCA,0.00737 ± 0.11
17,CCATATCA,0.0749 ± 0.018
18,AGCTGGGC,-0.0998 ± 0.075
19,AATACAAA,0.343 ± 0.042
20,TGTTAAAA,0.154 ± 0.061
21,CACAACAA,0.205 ± 0.098
22,ATCCATAC,0.15 ± 0.062

row,Sequence,PBM 8-mer E-score
1,ACCACATC,-0.0454 ± 0.028
2,CGCAGTTC,-0.116 ± 0.012
3,CGCATAAC,0.153 ± 0.039
4,CCGTTTCC,0.0806 ± 0.018
5,GACACGAC,0.0582 ± 0.097
6,AAAGGCCG,0.275 ± 0.088
7,AACGCGGA,-0.13 ± 0.019
8,ATGTGTAC,0.113 ± 0.057
9,ATTAAATA,0.2 ± 0.025
10,CTCGGTCC,-0.2695 ± 0.0006
11,ATCATGTA,0.108 ± 0.027
12,GTTAATCA,0.204 ± 0.072
13,ATTTCCTA,0.137 ± 0.029
14,AACAATAG,0.0278 ± 0.047
15,CGGGGGGA,-0.222 ± 0.029
16,ACGGAATA,-0.0839 ± 0.0017
17,CGTTATAC,0.036 ± 0.026
18,TAGATCTA,0.0708 ± 0.14
19,CCCAAGTC,-0.185 ± 0.0086
20,CCGAGGAA,0.0622 ± 0.053
21,TGAATTAA,0.254 ± 0.043
22,CCTAAGAA,0.099 ± 0.038
